From PubChem BioAssay (NCI)
Compounds without any hit were thinned out: in the full panel of roughly 83,000, 20% have a hit.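 Cells were grown in 96-well plates and exposed to the test compound at a single concentration for 48 hours; results are reported as percent growth, with values below 10 considered active.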 Values without a mark were called inactive. The source made the active and inactive calls.

How the values were obtained:
Assay in all cases: NCI-60 one-dose screen, 48 h (100 = growth as untreated, 0 = no growth, -100 = all killed)
Conditions in all cases: 10 µM
NCI-H23 lung = test system: NCI-H23 lung
NCI-H226 lung = test system: NCI-H226 lung
NCI-H322M lung = test system: NCI-H322M lung
HOP-62 NSCLC = test system: HOP-62 NSCLC
NCI-H460 lung = test system: NCI-H460 lung
HOP-92 NSCLC = test system: HOP-92 NSCLC
NCI-H522 lung = test system: NCI-H522 lung
A549/ATCC NSCLC = test system: A549/ATCC NSCLC
786-0 renal = test system: 786-0 renal
COLO 205 colon = test system: COLO 205 colon

Structure (SMILES)	growth (NCI-H23 lung)	growth (NCI-H226 lung)	growth (NCI-H322M lung)	growth (HOP-62 NSCLC)	growth (NCI-H460 lung)	growth (HOP-92 NSCLC)	growth (NCI-H522 lung)	growth (A549/ATCC NSCLC)	growth (786-0 renal)	growth (COLO 205 colon)
COc1ccc(-c2nc(-c3nc4ccc(OC)cc4[nH]3)c3ccccn23)cc1	90.5%	75.1%	65%	63%	67.7%	13.9%	62.8%	48%	84.4%	95.1%
COc1ccc(OC)c([N+](=O)[O-])c1C=O	107%	92%	101%	78.2%	108%	91.1%	76.9%	101%	110%	124%
Cc1ncc([N+](=O)[O-])n1CCOc1ccc(C(=O)/C=C/c2ccc(C(F)(F)F)cc2)cc1	88%	76.2%	66.4%	88.9%	79.5%	67.1%	67.1%	55.5%	63.3%	61.2%
O=NN(CCCl)C(=O)Nc1ccc(NC(=O)N(CCCl)N=O)cc1	107%	96.5%	112%	105%	88.7%	84.8%	114%	82.8%	61.3%	105%
COc1cc2nc(Sc3sc(N)nc3C)n(-c3ccc(Oc4ccccc4)cc3)c(=O)c2cc1OC	90.6%	89.7%	123%	110%	99.5%	79.5%	83.7%	83.3%	80%	76%
NC1CCC(Nc2nc(NCc3ccc(-c4ccccc4O)nc3)c3ncn(C4CCCC4)c3n2)CC1 (stereo not given)	-50.2% (active)	-3.35% (active)	10.1%	-9.04% (active)	-8.3% (active)	-17.7% (active)	-55.2% (active)	-25.2% (active)	-38.3% (active)	-70.4% (active)
CCC(O)c1ccc(Br)cc1NC(=O)c1cccc(Cl)c1 (stereo not given)	28%	-1.35% (active)	29.4%	28%	3.22% (active)	48.6%	24.2%	4.24% (active)	18.1%	93.9%
COc1ccc(/C=C(\c2cc(OC)c(OC)c(OC)c2)c2nnc(-c3cccs3)o2)cc1	76.1%	92.5%	82.7%	41.3%	72.7%	34.8%	43.7%	77.5%	48.9%	112%
OC(CNC1CCCC1)Cn1c2ccccc2c2ccccc21 (stereo not given)	31%	99.5%	51%	50.1%	8.53% (active)	26.2%	27.7%	11.1%	9.8% (active)	-66.2% (active)
CCCCCCCCCCCCCC[n+]1ccccc1	-11.7% (active)	-19% (active)	16.9%	-62% (active)	-44.8% (active)	-50.8% (active)	-66.9% (active)	-55.8% (active)	-53.5% (active)	-93% (active)
O=S(=O)(O)C1(O)CCCCC1	93.3%	95.4%	89.5%	81.8%	48%	101%	91.7%	98.9%	102%	96.1%
COc1cc(OC)cc(N2CCN(C(=O)Nc3nc4cc(F)ccc4nc3OC)CC2)c1	20.4%	43.3%	29.3%	34.7%	5% (active)	39.8%	-3.96% (active)	19.8%	15%	-65.4% (active)
COc1cccc2c1C(=O)c1c(O)c3c(c(O)c1C2=O)C[C@@](O)(C(=O)COC(=O)c1ccccc1)C[C@@H]3OC1CC(N)C(O)C(C)O1 (stereo not given in full)	-65.6% (active)	-71.9% (active)	-95.7% (active)	-96.8% (active)	-80.9% (active)	-77.9% (active)	-85.8% (active)	-85.1% (active)	-83.9% (active)	-90.9% (active)
CNCCCNCCCN1C(=O)c2ccc3c4c(ccc(c24)C1=O)C(=O)N(CCCNCc1ccccc1OC)C3=O	-31% (active)	8.88% (active)	1.15% (active)	7.81% (active)	-16.6% (active)	-32.1% (active)	-52.7% (active)	1.84% (active)	10.4%	-72.8% (active)
COc1cc(C2CC(=O)Nc3c2c(C)nn3-c2nc3ccccc3[nH]2)cc(OC)c1O (stereo not given)	36.8%	66%	80.4%	88.6%	36.2%	32%	64.8%	40.1%	53.1%	106%
Cc1cc(C)c2nc(C)c(C)[n+]([O-])c2c1	97.1%	103%	94.7%	73.4%	115%	93.4%	85.2%	68.6%	103%	111%
CCCC(C)c1ccc(OCCCCCCN2CCNCC2)cc1 (stereo not given)	61.6%	89.3%	58.3%	66.6%	6.72% (active)	25.1%	3.3% (active)	39.7%	-21.1% (active)	-68.3% (active)
CC(=O)OCC(COC(C)=O)(COC(C)=O)COC(C)=O	102%	93.5%	99.5%	102%	104%	105%	99.4%	111%	112%	109%
CCOC(=O)c1cc2c(n1Cc1cccc(OC)c1)-c1oncc1CC2	48.9%	50%	-0.987% (active)	37.8%	10%	30.5%	13.7%	42.6%	36.5%	9.01% (active)
CCCCCCCCCCCCCCCCn1cc[n+](C)c1	-51.9% (active)	-60.5% (active)	8.28% (active)	-82.7% (active)	-87.9% (active)	-80.2% (active)	-87.4% (active)	-50.9% (active)	-90.4% (active)	-46% (active)
CCOC(=O)[C@@H](Cc1ccccc1)NC(=O)c1[nH]c2ccc(Cl)cc2c(=O)c1C	99.7%	107%	97.7%	92.3%	103%	100%	71.8%	84.1%	97.4%	111%
COc1ccc(Cn2cc3c(c2-c2ccccc2)CC(C)(C)c2cnoc2-3)cc1	34.4%	52.4%	34.1%	34.2%	9.42% (active)	59.9%	43.3%	49.6%	35.4%	2.39% (active)
CC(=O)Oc1c(C)c(C)c2c(c1C)CCC(C)(CC(=O)OCCCCCCCCCCC[P+](c1ccccc1)(c1ccccc1)c1ccccc1)O2 (stereo not given)	-52.2% (active)	13.2%	13.7%	-84.7% (active)	-46.5% (active)	-85.4% (active)	-78.5% (active)	-72% (active)	-92% (active)	-73.9% (active)
Cn1c(N)c(N=Cc2ccccc2)c(=O)n(C)c1=O	103%	108%	114%	96.3%	114%	102%	101%	105%	103%	106%
Cc1ccc2nc3[nH]c(=O)[nH]c(=O)c3c(N)c2c1	91.9%	100%	73.3%	84.3%	81.2%	76%	83.9%	89%	78.7%	91.2%
CCc1ccc(-c2nnc(COc3ccc(-c4nc5cc(Cl)c(Cl)cc5[nH]4)cc3OC)o2)cc1	67.8%	103%	83.6%	102%	24.5%	72.2%	82.8%	39.3%	77.1%	57.1%
N#CC1C=Cc2c(ccc3ccccc23)N1C(=O)c1ccccc1 (stereo not given)	29.8%	12.9%	22.6%	50%	1.38% (active)	50.6%	9.32% (active)	26.9%	34%	-39.8% (active)
CCCCCCCCCCN=C(c1ccc(N(C)C)cc1)c1ccc(N(C)C)cc1	27.8%	57.6%	44.6%	29.4%	12.1%	47.9%	2.43% (active)	30.5%	48.8%	6.54% (active)
